Laboratory results from PubChem BioAssay (NCI).
About 83,000 compounds went through this panel and 20% of them were active in at least one assay; those are over-represented in the sample as a whole.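 Single-concentration screen, 48 h exposure, 96-well plates. Endpoint: percent growth. Below 10 = active.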 Active and inactive are the calls of the source.

Test system: SW-620 colon
Test: NCI-60 one-dose screen, 48 h (100 = growth as untreated, 0 = no growth, -100 = all killed)
Settings: 10 µM unless noted
Description: Growth inhibition of the SW-620 human tumor cell line is measured as a screen for anti-cancer activity. Cells are grown in 96 well plates and exposed to the test compound for 48 hours. Compounds are tested at a single concentration, which is 10^-5 M for most compounds. The reported endpoint is percent growth (GI% or GIPRCNT), where numbers from 0 - 100% represent growth inhibition, and numbers from -100% - 0 represent cell death. For example, a value of 40 represents 60% growth inhibition. A value of 0 means no net growth occurred over the course of the experiment. A value of -40 indicates 40% of cells at the beginning of the experiment died by the end of the experiment. A value of -100 means all cells are dead at the end of the experiment.
NCI-60 Human Tumor Cell Lines Screen was performed using the standard one-dose NCI protocol, which is described in more detail at https://dtp.cancer.gov/discovery_development/nci-60/default.htm.
Compounds with GIPRCNT values below 10 were considered active. Activity score was based on GIPRCNT using the following formula: […]
Score is 0 for GIPRCNT values of 100 or above, 50 for GIPRCNT values of 0, and 100 for GIPRCNT values of -100.

| Compound | growth |
| --- | --- |
| ON1CCCC1 | 101% (inactive) |
| CC(=O)NNC(=S)N/C=C/c1c(C)ccc([N+](=O)[O-])c1[N+](=O)[O-] | 110% (inactive) |
| Oc1ccc(N=Cc2ccc(OCc3ccccc3)cc2)cc1 | 96.1% (inactive) |
| Cc1onc(-c2c(F)cccc2Cl)c1-c1ncc(-c2ccc(Br)cc2)o1 | 35.6% (inactive) |
| C=CC(=O)OC1CCC(C(C)(C)CC)CC1 (stereo not given) | 107% (inactive) |
| CCCCCC/C=C\CCCCCCCCCc1cc(O)cc(OC)c1O | 14.9% (inactive) |
| CSc1nsc(N)n1 | 92.9% (inactive) |
| CSc1cnc2ccccc2n1 | 93.9% (inactive) |
| CC(=O)c1cccc(N(C)S(=O)(=O)c2ccc(C)cc2)c1 | 81.7% (inactive) |
| O=C(OC1CCCC1)c1ccccc1Cl | 106% (inactive) |
| COC(=O)Cc1cc(COC(C)=O)ccc1C | 110% (inactive) |
| COc1ccc2c(Cl)cc(NC(=O)Nc3c(C)cccc3C)nc2c1 | 85.3% (inactive) |
| Nc1cc(F)ccc1[N+](=O)[O-] | 104% (inactive) |
| Cc1ccccc1NC(=O)Oc1ccc(Cl)cc1C(=O)c1ccccc1 | 98.5% (inactive) |
| N#Cc1ccc(OC(=O)Nc2cc(Cl)cc(Cl)c2)cc1 | 4.92% [100 µM] (active) |
| O=S1(=O)c2ccccc2Oc2ccccc21 | 95% (inactive) |
| CC(C)c1ncc([N+](=O)[O-])n1C | 98% (inactive) |
| C=C(C)[C@@H]1CC[C@]2(CO)CC[C@]3(C)[C@H](CC[C@@H]4[C@@]5(C)CC[C@H](O)C(C)(C)[C@@H]5CC[C@]43C)[C@@H]12 | 54.6% (inactive) |
| CCOC(=O)C1(N)CCCCC1 | 103% (inactive) |
| C=CCC(OC(C)=O)c1ccc(C(C)C)cc1 (stereo not given) | 107% (inactive) |

| Compound | growth |
| --- | --- |
| Nc1c(Br)cc(O)c2c1C(=O)c1ccccc1C2=O | 61.7% (inactive) |
| O=C(O)CCCCCNC(=O)OCc1ccccc1 | 95.2% (inactive) |
| Nc1cc2ccccc2c(O)c1O | -33.6% (active) |
| CCCCCCCCCCCCCCCCCCSC(=N)N | 46.3% (inactive) |
| NC(CCl)=NCC12CC3CC(CC(C3)C1)C2 | 3.96% (active) |
| C=CCNC(=S)N/C=C(/C(=O)c1ccccc1)c1ccccc1 | 98.9% (inactive) |
| COC1(OC)C2(Cl)C(Cl)=C(Cl)C1(Cl)C1COCC12 (stereo not given) | 85.8% (inactive) |
| CCOC(C=O)OCC | 108% (inactive) |
| C=CCN1CCCC1=O | 102% (inactive) |
| CCOC(=O)C(C#N)=C1CCN(C)CC1 | 97.2% (inactive) |
| Cc1ccc(C(C)C)c(OCC(=O)O)c1 | 96% (inactive) |
| OCC1CCC(O)C(CO)N1 (stereo not given) | 101% (inactive) |
| FC(F)(F)c1cc(NC2=NCCN=C(Nc3cc(C(F)(F)F)cc(C(F)(F)F)c3)SS2)cc(C(F)(F)F)c1 | 52% (inactive) |
| CC(c1ccccc1)N(C)C (stereo not given) | 117% (inactive) |
| CC1(c2ccccc2)CO1 (stereo not given) | 108% (inactive) |
| O=[N+]([O-])c1c(O)c(CNCCCO)cc(CNCCCO)c1O | 96.3% (inactive) |
| CCOC(=O)CSCCC#N | 100% (inactive) |
| c1ccc(-c2ccc3ccccc3c2)cc1 | 90.5% (inactive) |
| COc1ccc(-c2csc(NC(=O)Nc3nc(-c4ccc(OC)cc4)cs3)n2)cc1 | 98.1% (inactive) |
| O=C(Nc1c(Cl)cc(Cl)cc1Cl)ON=C1CCCCC1 | 114% (inactive) |
